Most compounds without a hit are left out; they make up all but 2.9% or so of the library.
MmCpn inh: inhibitors of Methanococcus maripaludis chaperonin TRiC (MmCpn); Potency, µM (top dose mostly 76.9 µM), for inactives: at the highest dose activity, negative = inhibition, usual class: inhibitors; purified Mm-Cpn ATPase, ADP Transcreener TR-FRET; actives 0.031% (n = 330,000); active means well fitted inhibition curve with a large enough effect; inconclusive means small, poorly fitted or top-dose-only effect; further: potency means the concentration at half of the fitted maximal effect; on the % scale 0 is the no-effect control and ±100 the full control effect; nearly all actives have a fitted effect of over 80% in size
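Measured: ADP formation by purified Mm-CPN. Conditions: 25 nM protein, 10 uM ATP, Tris pH 7.4 with Mg2+, K+ and DTT, 37°C for 30 min. Detection: Transcreener HTRF after 30 min at room temperature.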
Rango release inh: inhibition of RanGTP-driven Rango-importin beta dissociation; O95149+P62826; Biochemical FRET Rango-importin beta, RanGTP-induced dissociation; Potency, µM (highest dose often 46.1 µM), inactives show at the highest dose activity change, negative = inhibition; actives 0.071% (n = 340,000); further: potency means the concentration at half of the fitted maximal effect; % of control where 0% means no effect; nearly all actives have a fitted effect of over 45% in size
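Quantitative HTS using a FRET biosensor: 0.1 uM Rango, 0.25 uM importin beta, 0.6 uM Ran, 2 mM GTP, 0.2 uM RCC1 final, PBS with DTT, Tween-20 and BSA. Post-read taken 45 min after Ran addition.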
Rango complex inh: Rango-importin beta binding inhibition; Rango CFP/YFP FRET sensor + importin beta, 45 min; actives 0.031% (n = 340,000); Potency, µM (titrated, usually from 92.2 µM), for inactives: at the top dose inhibition of complex formation;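 further: potency means the concentration at half of the fitted maximal effect; 0% = DMSO wells and 100% = buffer wells lacking importin beta; nearly all actives have a fitted effect of over 15% in size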
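Inhibition scored from the CFP 486 nm/YFP 530 nm FRET ratio 45 min after adding 0.125 microM importin beta to 50 nM Rango biosensor preincubated 5 min with compound (room temperature, PBS with DTT, Tween-20, BSA). No-importin wells as positive control.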
TSG101-PTAP inh: blocks PTAP/TSG101 interaction to inhibit HIV-1 budding | Fluorescence polarization, FITC-PTAP peptide / Tsg101 binding | AID 493005 | 340,000 tested, under 10 active | Potency, µM (top dose mostly 115 µM), for the others: at the top dose activity change, negative = inhibition, usual class: inhibitors | Q99816; active means well fitted inhibition curve with a large enough effect in the main read-out, with a control signal flat, not every such curve was filed as active; inconclusive means small, poorly fitted or top-dose-only effect, or effect the other way, or a change in a side signal; inactive means no such curve, though single readings can be large or run the other way; further: potency means the concentration at half of the fitted maximal effect; % of control where 0% means no effect
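Tsg101 binding domain (10 uM final) was mixed with compound and a FITC-labeled PTAP peptide (50 nM final) in HEPES pH 7.5 buffer with NaCl, Tween 20, EDTA and TCEP; fluorescence polarization was read after 20 min at r.t.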
D3 ag: activates the human D3 dopamine receptor; P35462; D3R DiscoveRx beta-arrestin cells, luminescence, 90 min; max activation, %; actives 0.58% (n = 410,000); in the data active means max activation above about 30%; further: 0% is about no effect
Target sequence (P35462 whole entry, looked up): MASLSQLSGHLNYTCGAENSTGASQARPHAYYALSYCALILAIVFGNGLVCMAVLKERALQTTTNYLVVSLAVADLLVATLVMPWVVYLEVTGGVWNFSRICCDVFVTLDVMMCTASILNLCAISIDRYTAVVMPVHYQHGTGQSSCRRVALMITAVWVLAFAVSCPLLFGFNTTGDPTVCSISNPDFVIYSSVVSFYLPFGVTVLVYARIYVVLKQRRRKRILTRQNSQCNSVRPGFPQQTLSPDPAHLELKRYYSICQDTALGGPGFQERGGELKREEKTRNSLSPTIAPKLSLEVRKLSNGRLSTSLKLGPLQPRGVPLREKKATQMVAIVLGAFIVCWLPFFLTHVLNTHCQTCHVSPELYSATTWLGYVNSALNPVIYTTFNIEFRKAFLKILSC
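Agonist-mode cell screen: cells plated at 1500/well and incubated overnight at 37 °C, then exposed to library compounds for 90 min at 37 °C. Detection reagent was added for 30–60 min at room temperature, and luminescence was read.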
DRD3 antagonist: D3 dopamine receptor (human) antagonism; AID 652054; actives 2.5% (n = 360,000); D3R cells, DiscoveRx beta-arrestin luminescence, antagonist mode; stronger effect = lower value; max response, negative = inhibition, %; P35462; in the data active means max response below about -50%; inconclusive means no clear call, values can overlap the other calls; further: on the % scale 0 is the no-effect control and ±100 the full control effect
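Cells plated overnight at 1500 cells/well, then exposed to library compounds with dopamine controls for 90 minutes at 37 degrees C. DiscoveRx reagent added for 30–60 minutes at room temperature; luminescence read, quantitative HTS format.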
* marks the source's active call; other numbers are inactive results; ! = a repeat was not active. Unless noted, the call rests on the fitted dose curve.

How did COc1ccc(NC(=O)NNC(=O)CCc2ccc(O)c(O)c2)cc1OC do in these assays?
MmCpn inh: 0.4%; Rango release inh: 27.4%; Rango complex inh: 7.1%; TSG101-PTAP inh: -1.5%; D3 ag: 51.1*; DRD3 antagonist: -3.0

Results for CN(C)CCNC(=O)c1cccc(-c2cnc3c(NC=O)cc(-c4cc(F)c(F)c(F)c4)cn23)c1 ?
D3 ag: 1.9; DRD3 antagonist: 6.0

Results for C=CC1=C(C(=O)O)N2C(=O)[C@@H](NC(=O)/C(=N/OCC(=O)O)c3csc(N)n3)[C@H]2SC1 (stereo in doubt) ?
D3 ag: 0.6

How did COc1ccccc1CCn1cnc(C)c1CC(C)C do in these assays?
D3 ag: -18.0; DRD3 antagonist: -77.9*

What do the screens show for `O=C(c1cnc2sccn2c1=O)N1CCN(c2ccccc2Cl)CC1`?
MmCpn inh: -0.3%; Rango release inh: 24.4%; Rango complex inh: -1.5%; TSG101-PTAP inh: 0.2%; D3 ag: 6.2; DRD3 antagonist: -6.6

What do the screens show for `CC/C(=C(\c1ccccc1)c1ccc(OCCN(C)C)cc1)c1ccccc1`?
MmCpn inh: -1.1%; Rango release inh: -13.9%; Rango complex inh: 6.5%; TSG101-PTAP inh: -0.9%; D3 ag: -56.0; DRD3 antagonist: -72.8*!

How did CCC1CCCCN1C(=O)COC(=O)c1n[nH]c2ccccc12 (stereo not given) do in these assays?
MmCpn inh: 0.9%; Rango release inh: 18.9%; Rango complex inh: 3.7%; TSG101-PTAP inh: -0.1%; D3 ag: -2.5; DRD3 antagonist: 2.0

What do the screens show for `Cc1ccc(OCCNCc2ccccc2)c(C)c1`?
MmCpn inh: -0.2%; Rango release inh: -0.8%; Rango complex inh: 7.6%; TSG101-PTAP inh: 1.0%; D3 ag: -10.4; DRD3 antagonist: -69.9*

What do the screens show for `C/C(=N\NC(=O)c1ccc(Cl)cc1)c1ccccn1`?
MmCpn inh: -1.6%; Rango release inh: -7.5%; Rango complex inh: 2.0%; TSG101-PTAP inh: -1.9%; D3 ag: -34.7; DRD3 antagonist: -105.8*

What do the screens show for `COc1ccc(Cn2c(=O)n(-c3ccc(OC)cc3)c(=O)c3c2c2cc(OC)ccc2n3C)cc1`?
D3 ag: 5.7

How did CCOc1ccc(NC(=O)CCN2CCN(c3ccccc3)CC2)cc1 do in these assays?
MmCpn inh: 0.6%; Rango release inh: 9.9%; Rango complex inh: 3.1%; TSG101-PTAP inh: -8.7%; D3 ag: 25.6; DRD3 antagonist: -52.5*

Results for CCOc1ccc(-c2nc(CSCC(=O)NC3CC3)c(C)o2)cc1 ?
MmCpn inh: 1.1%; Rango release inh: -5.3%; Rango complex inh: 0.2%; TSG101-PTAP inh: -0.8%; D3 ag: -4.3; DRD3 antagonist: 11.1

What do the screens show for `O=C(c1ccccc1F)N1CCN(Cc2ccccc2F)CC1`?
MmCpn inh: -2.1%; Rango release inh: 10.4%; Rango complex inh: 7.0%; TSG101-PTAP inh: -5.5%; D3 ag: -12.2; DRD3 antagonist: -57.3*

How did CCN(c1ccccc1)S(=O)(=O)c1cccc(C(=O)N(C)CCOc2ccccc2)c1 do in these assays?
MmCpn inh: -1.0%; Rango release inh: -0.4%; Rango complex inh: 0.4%; TSG101-PTAP inh: 0.2%; D3 ag: 1.9; DRD3 antagonist: -15.4

How did COCCNC(=O)C(=O)NCC(c1cccnc1)N1CCN(c2ccccc2)CC1 (stereo not given) do in these assays?
D3 ag: 4.0

Results for COCCNC(=O)/C(C#N)=C/c1cc(C(C)C)c(OC)cc1C ?
MmCpn inh: -2.9%; Rango release inh: -7.3%; Rango complex inh: 3.5%; TSG101-PTAP inh: -6.0%; D3 ag: -39.8; DRD3 antagonist: -77.2*

How did COc1ccccc1C(=O)NCCNc1nc2cc(C)cc(C)c2cc1C#N do in these assays?
MmCpn inh: -20.1%; Rango release inh: 11.6µM*; Rango complex inh: inconclusive; TSG101-PTAP inh: -1.9%; D3 ag: 2.2; DRD3 antagonist: 18.3

Results for O=S(=O)(N/N=C/c1ccc(Cl)cc1)c1ccc(Cc2ncc(C(F)(F)F)cc2Cl)s1 ?
MmCpn inh: -1.2%; Rango release inh: -23.4%; Rango complex inh: inconclusive; TSG101-PTAP inh: -9.2%; D3 ag: 3.4; DRD3 antagonist: -73.4*

Results for COc1cc(C(=O)N/N=C(\C)c2ccc(NC(=O)Cc3ccccc3)cc2)ccc1O ?
MmCpn inh: 1.7%; Rango release inh: 2.9%; Rango complex inh: -0.4%; TSG101-PTAP inh: -0.8%; D3 ag: -3.7; DRD3 antagonist: 1.3

What do the screens show for `Cc1cn2c(=O)cc(COC(=O)c3cccc(NC(=O)COc4ccccc4Cl)c3)nc2s1`?
D3 ag: 0.8

How did COc1ccc(Nc2nc(N)nc(CSc3nc(C)cc(C)n3)n2)cc1 do in these assays?
MmCpn inh: -7.8%; Rango release inh: 6.7%; Rango complex inh: 4.7%; TSG101-PTAP inh: -7.6%; D3 ag: -11.1; DRD3 antagonist: -61.2*

What do the screens show for `COc1ccc(Br)cc1CN1CCN(C(=O)c2ccco2)CC1`?
MmCpn inh: 2.1%; Rango release inh: 9.1%; Rango complex inh: -0.2%; TSG101-PTAP inh: -4.9%; D3 ag: -43.3; DRD3 antagonist: -61.4*

What do the screens show for `COc1ccc(-n2c(=O)c3c(c4cc(OC)ccc4n3C)n(CCC(C)C)c2=O)cc1`?
D3 ag: -9.9

Results for CCOC(=O)C1(C)CCCN(C(=O)c2ccccc2)C1 (stereo not given) ?
D3 ag: -19.9; DRD3 antagonist: -60.8*

How did FC(F)(F)c1cccc(Nc2nc(N3CCCC3)nc(N3CCCC3)n2)c1 do in these assays?
MmCpn inh: -0.3%; Rango release inh: -5.2%; Rango complex inh: -2.1%; TSG101-PTAP inh: -1.4%; D3 ag: 0.5; DRD3 antagonist: 11.0

What do the screens show for `CCOC(=O)C1=C(c2ccccc2)N=c2s/c(=C\c3cccc(O)c3)c(=O)n2C1c1cccs1` (stereo not given)?
MmCpn inh: -8.3%; Rango release inh: -24.9%; Rango complex inh: inconclusive; TSG101-PTAP inh: -1.5%; D3 ag: -10.1; DRD3 antagonist: -12.0

Results for COc1ccc(NC(=O)CN(C)C(=O)CNC(=O)c2cccs2)cc1 ?
MmCpn inh: 2.1%; Rango release inh: 6.6%; Rango complex inh: 0.3%; D3 ag: 1.2; DRD3 antagonist: 5.7

How did CCc1ccc(CNC(=O)C2CCCN(c3nnc(C)c4c(C)n(-c5ccc(OC)cc5)nc34)C2)cc1 (stereo not given) do in these assays?
D3 ag: 30.6*
